Drawing on PubChem BioAssay (EPA / NIEHS), this text covers AC50 and outcome for 10 compounds.

Usually AC50 stands for the midpoint of the concentration-response curve, whichever way the signal moves.

The structures appear in SMILES notation. “And” between values parts separate entries of the source, which are not always exact repeats. Equal values may be shown once. The source made the active and inactive calls. The calls were made as follows: active = hit-call score of the fitted dose curve at least 0.9, where 1 is the maximum; inactive = score below 0.9.

The assay is described as follows: CCTE_Shafer_MEA_dev_per_burst_spike_percent: CCTE's Neural Network Formation Assay for Percent of Spikes in a Burst, Shafer Lab (AID 2284032). As for the experimental part: CCTE_Shafer_MEA_dev assay is conducted using Axion Biosystems 48 well microelectrode array (MEA) plates and Maestro recording system. Each well of the MEA plate contains a grid of 16 microelectrodes embedded in the culture surface. Electrically active cells, such as neurons, can be cultured over the electrodes, and electrical activity in these cells can be recorded extracellularly. The spontaneous firing of neurons is captured from each electrode on a microsecond timescale providing both temporally and spatially precise data. […] The CCTE_Shafer_MEA_dev assay uses primary cultures of rat cortical neurons. Recordings are made on days post-plating 5, 7, 9 and 12. As these cultures mature over time, neural networks develop functional activity and form cohesive networks in which electrical activity can be highly coordinated. CCTE_Shafer_MEA_dev_per_burst_spike_percent is 1 of 19 assay components of the CCTE_Shafer_MEA_dev assay. It measures the percentage of spikes (action potential firings) in a single-electrode burst (temporally-clustered group of spikes) as the total number spikes in bursts divided by the total number of spikes during a recording in a microelectrode array (MEA) using Axion Biosystems Maestro 768 channel amplifier with the AxIS adaptive spike detector. The percent of spikes in bursts is averaged across the actively bursting electrodes to report a well-mean value. To collapse across multiple recordings made on days post-plating 5, 7, 9 and 12, the trapezoidal area-under-the-curve of the component is calculated.Data from the assay component CCTE_Shafer_MEA_dev_per_burst_spike_percent was analyzed into 1 assay endpoint. This assay endpoint, CCTE_Shafer_MEA_dev_per_burst_spike_percent, was analyzed in the negative analysis fitting direction relative to DMSO as the negative control and baseline of activity. Using a type of functional reporter, gain or loss-of-signal activity can be used to understand electrical activity.
On the day prior to culture, each well was coated thoroughly with 150 uL of 0.05% polyethyleneimine (PEI, Sigma Cat P3143) in 50 mM HEPES (Sigma Cat H7523) at a pH of 8. The plate was incubated at 37C for one hour. PEI was rinsed out with 500 uL of sterile water three times. Plates were stored at 4C until the day of culture. This culture was plated at a seeding density of 1.5 x 10^5 cells/well on a 48-well MEA plate, prepared as described above. Cells were administered via a 25 uL media/laminin ([…]; Sigma Cat L2020-1MG) drop directly onto the microelectrode array, as adding the cells with the laminin results in better attachment than pre-coating with laminin. After 2 hours, an additional 475 uL of cortical media was added and the cells returned to the incubator. Exposure starts at day 0 of plating and is continued over twelve days of network development until the experiment is terminated. Cells are fed with fresh medium on DIV 5 and 9, following the recordings on those days. The entire volume of media in the well is exchanged and any vehicle or compound treatment is renewed. Complete details are found in OP-NHEERL/ISTD/SBB/TJS/2015-03-r0 (available on request, email shafer.tim@epa.gov). Measurement of the electrical activity is non-invasive, and recordings can be made from the same plate over multiple different days of the culture. In cortical neurons, this allows for the measurement of extracellular action potentials over the period during which networks form in the MEA plate.
Turning to `CC#C[C@]1(O)CC[C@H]2[C@@H]3CCC4=CC(=O)CCC4=C3[C@@H](c3ccc(N(C)C)cc3)C[C@@]21C`, the half-maximal activity concentration (AC50) is 6.81 µM (active) and 22.9 µM (active).
With `CN1CCC[C@H]1c1cccnc1`, the call was inactive.
For `c1ccc2cc3c(ccc4ccccc43)cc2c1`, the outcome was inactive.
The same measure, in the same setting: to `OCCC(F)(F)C(F)(F)C(F)(F)C(F)(F)C(F)(F)C(F)(F)F` belongs “inactive”; to `c1ccc2c(c1)Cc1ccccc1-2`, “inactive”.
`CC1=C(/C=C/C(C)=C/C=C/C(C)=C/C(=O)O)C(C)(C)CCC1`: the AC50 is 19.6 µM (active).
Consider `CC(O)CO` (stereo not given), for which the compound was classed as inactive.
Still for that read-out and setting: to `C=C(C)C(=O)OCCC(F)(F)C(F)(F)C(F)(F)C(F)(F)C(F)(F)C(F)(F)F` belongs “inactive”; to `OCCC(F)(F)C(F)(F)C(F)(F)C(F)(F)C(F)(F)C(F)(F)C(F)(F)C(F)(F)F`, “inactive”; to `c1ccc2c(c1)ccc1ccccc12`, “inactive”.
